The source made the active and inactive calls. The rule behind the calls is not given here.

The target of the test is Pantothenate synthetase (Mycobacterium tuberculosis (strain ATCC 25618 / H37Rv)) (UniProt P9WIL5). Briefly: Recombinant Mtb pantothenate synthetase (PanC) inhibitors, coupled enzyme, confirmatory (AID 375).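 Note: 0% = full reaction with vehicle and 100% = no enzyme background.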 The conditions noted are these: coupled enzyme assay; at 10 µM, hits give high values.
Pantothenate synthetase (Mycobacterium tuberculosis (strain ATCC 25618 / H37Rv)), sequence (P9WIL5 whole entry, looked up): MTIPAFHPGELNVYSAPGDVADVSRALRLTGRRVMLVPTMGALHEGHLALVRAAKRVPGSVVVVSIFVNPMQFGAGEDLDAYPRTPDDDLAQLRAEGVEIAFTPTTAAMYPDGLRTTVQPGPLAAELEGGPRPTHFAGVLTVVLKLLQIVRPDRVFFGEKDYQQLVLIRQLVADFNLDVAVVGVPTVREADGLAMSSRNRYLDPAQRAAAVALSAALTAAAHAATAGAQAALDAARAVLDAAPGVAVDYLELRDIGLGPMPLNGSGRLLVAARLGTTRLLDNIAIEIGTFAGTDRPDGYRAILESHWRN
As usually defined, the inhibition is the relative decrease from the control value, in per cent. `COc1ccc(C2(CN(C(C)=O)C(C)=O)CCCC2)cc1OC`: the inhibition was 2% (inactive).
Take `COC(=O)CN(Cc1ccco1)S(=O)(=O)c1ccccc1`: the inhibition was 1% (inactive).
The value for `O=C1c2ccccc2S(=O)(=O)N1CC(O)Cn1c2ccccc2c2ccccc21` (centres undefined) was 0% (inactive).
Turning to `O=C(O)CCCNS(=O)(=O)c1ccc(NCc2ccccc2)c(C(=O)O)c1`, the inhibition was 0% (inactive).
In the case of `COc1ccccc1C(=O)n1nc(-c2ccccc2)nc1N`, the inhibition is 2% (inactive).
For the molecule `Cc1ccc2c(c1)C(O)(CC(=O)c1ccc3c(c1)OCO3)C(=O)N2` (centres undefined), the inhibition is 0% (inactive).
As for `CC(=O)Nc1cccc(NC(=O)C2CCCN2C(=O)Nc2ccc(C)cc2)c1` (centres undefined), the inhibition is 0% (inactive).
Turning to `Cc1ccc(CN2C(=O)CCC2C(=O)NCC2CCCO2)cc1` (centres undefined), the inhibition was 3% (inactive).
`O=C(Cc1ccc(S(=O)(=O)N2CCCC2)s1)Nc1nc2c(s1)CCCC2`: the inhibition was 1% (inactive).
`COc1ccccc1NC(=O)C1=C(C)Nc2nnnn2C1c1ccccc1OC` (centres undefined): the inhibition is 2% (inactive).
Consider `COc1cccc(C2C(C(=O)c3cc4ccccc4o3)=C(O)C(=O)N2CCN(C)C)c1OC` (centres undefined), for which the inhibition was 1% (inactive).
`COc1ccc(-c2cc3ccc(OCc4nn[nH]n4)cc3oc2=O)cc1`: the inhibition was 7% (inactive).
With `O=C(Nc1nccs1)c1ccc(Cl)c(S(=O)(=O)N2CCCCC2)c1`, the inhibition is 0% (inactive).
Take `O=C(CSc1nnc(Cc2ccccc2)n1C1CCCCC1)N1CCOCC1`: the inhibition is 3% (inactive).
As for `CC(=O)Nc1ccc(NC(=O)c2cc(C)nn2-c2ccccc2)cc1`, the figure is 2% (inactive); as for `Cc1cc(NC(=O)CSc2ccc(Cl)cc2)no1`, 0% (inactive); as for `CC1(C)CC(=O)C=C(NC2CCS(=O)(=O)C2)C1` (centres undefined), 0% (inactive).
As for `Cc1cc(=O)oc2c1ccc1oc(/C(=N/O)c3ccccc3)c(C)c12`, the figure is 0% (inactive); as for `CCOc1cccc(C(=O)N(Cc2ccc(F)cc2)C2CCS(=O)(=O)C2)c1` (centres undefined), 3% (inactive).
In the case of `COc1cccc(N2CCN(Cc3nc(N)nc(Nc4ccccc4OC)n3)CC2)c1`, the inhibition was 0% (inactive).
With `Cc1ccc(-n2ncc3c(=O)n(CC(=O)N4CCCc5ccccc54)cnc32)cc1C`, the inhibition was 4% (inactive).
With `O=C(CC1Oc2ccccc2NC1=O)NCCCN1CCOCC1` (centres undefined), the inhibition is 0% (inactive).
Turning to `Cc1ccc(S(=O)(=O)N2CCN(C(=O)CSC3CCCC3)CC2)c(C)c1`, the inhibition is 0% (inactive).
On to `CCCN(Cc1cc2cc(C)ccc2[nH]c1=O)C(=O)c1cccc(OC)c1`, for which the inhibition is 0% (inactive).
`Clc1ccc(Cl)c(-c2ccc(/C=N/c3ncn[nH]3)o2)c1`: the inhibition is 4% (inactive).
As for `O=C(C1CCC(CNS(=O)(=O)c2cccc3cccnc23)CC1)N1CCCC1` (centres undefined), the inhibition is 0% (inactive).
For the molecule `COc1cccc(C(=O)Nc2ccc(NC(=O)C(C)(C)C)cn2)c1`, the inhibition was 0% (inactive).
Consider `CC(=O)OCC1OC(c2ccccc2)C(OC(C)=O)C(OC(C)=O)C1OC(C)=O` (centres undefined), for which the inhibition was 0% (inactive).
As for `CCCC(C)c1nnc(NC(=O)C2CCCO2)s1` (centres undefined), the figure is 0% (inactive).
On to `Nc1c(C(=O)NCCN2CCOCC2)c2nc3ccccc3nc2n1-c1ccc2c(c1)OCO2`, for which the inhibition is 1% (inactive).
`CC(C)N(C=O)C1(C(=O)NC2CCCCC2)CCCCC1`: the inhibition is 4% (inactive).
For `Cc1nnc(NC(=O)C2CCCO2)s1` (centres undefined), the inhibition is 3% (inactive).
For the molecule `O=c1cc(-c2ccc(Cl)cc2)[nH][nH]1`, the inhibition was 1% (inactive).
With `CCOC(=O)Cn1c(CN2CCOCC2)nc2c1c(=O)[nH]c(=O)n2C`, the inhibition is 0% (inactive).
The value for `CCN(CC)c1nc2nonc2nc1N(CC)CC` was 0% (inactive).
For `O=C(Nc1ccccc1)c1cccnc1N1CCOCC1`, the inhibition is 0% (inactive).
`CC1CCc2cc(F)cc3c(=O)c(C(=O)O)cn1c23` (centres undefined): the inhibition is 2% (inactive).
For the molecule `O=C(Cn1ccc2ccccc2c1=O)NCCC(=O)N1CCN(C2CCCCC2)CC1`, the inhibition was 5% (inactive).
As to `COC(=O)Cn1cnc2sc(C)c(S(=O)(=O)N3CCC(C)CC3)c2c1=O`, the inhibition was 4% (inactive).

For the origin of these results see PubChem BioAssay.
